Of roughly 7,900 targets only a part is listed; those with a hit were picked by preference. About 0.6% of all pairs of compound and target were hits.
How the values were obtained:
Assay in all cases: log2 fold change, soluble protein after heating vs DMSO (PISA); higher = thermal stabilisation; K562 cells, 10 uM, 30 min; active = over 0.2 and 3.5 SD of the protein, either way, in both replicates (recomputed)
[1] = compound: COC1=CC=C(C=C1)CN2C=CC3=C2C=C(C=C3)C(=O)NO
How it was run: (§1)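 Soluble protein was defined as the supernatant after 21,000xg for 90 min. It came from K562 cells at 2×10^6 cells/mL given 10 μM compound for 30 min, heated in aliquots for 3 min across 48°C-58°C, pooled, and extracted in PBS with 0.5% NP-40 at 4°C, and was quantified by TMTpro 16plex LC-MS/MS with equalised channel sums. Thermal stability against control samples, from duplicates, is reported as log2 fold change.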

[2] = compound: CON(C)C(=O)N1N=C(c2cc(F)ccc2F)S[C@@]1(CCCN)c1ccccc1 [filanesib]
How it was run: as §1

[3] = compound: CO[C@H]1C[C@@H]2CC[C@@H](C)[C@@](O)(O2)C(=O)C(=O)N2CCCC[C@H]2C(=O)O[C@H]([C@H](C)C[C@@H]2CC[C@H](n3cnnn3)[C@H](OC)C2)CC(=O)[C@H](C)/C=C(\C)[C@@H](O)[C@@H](OC)C(=O)[C@H](C)C[C@H](C)/C=C/C=C/C=C/1C [zotarolimus]
How it was run: as §1

[4] = compound: COc1cc(C(=O)O)ccc1NC(=O)[C@@H]1N[C@@H](CC(C)(C)C)[C@](C#N)(c2ccc(Cl)cc2F)[C@H]1c1cccc(Cl)c1F [idasanutlin]
How it was run: as §1

[5] = compound: COc1cc(Nc2ncc3c(n2)-c2ccc(Cl)cc2C(c2c(F)cccc2OC)=NC3)ccc1C(=O)O [alisertib]
How it was run: as §1

[6] = compound: COc1cc2nc(-c3cc(F)ccc3O)nc(N[C@@H]3CNC[C@H]3C(C)(C)O)c2cc1OC
How it was run: as §1

[7] = compound: COc1cc2ncnc(Nc3ccc(F)c(Cl)c3)c2cc1OCCCN1CCOCC1 [gefitinib]
How it was run: as §1

[8] = compound: COc1cccc2cc(-c3nc([C@H]4CC[C@H](C(=O)O)CC4)n4ncnc(N)c34)[nH]c12
How it was run: as §1

[9] = compound: CS(=O)(=O)CCNCc1ccc(-c2ccc3ncnc(Nc4ccc(OCc5cccc(F)c5)c(Cl)c4)c3c2)o1 [lapatinib]
How it was run: as §1

[10] = compound: CS(=O)(=O)N1CCN(Cc2cc3nc(-c4cccc5[nH]ncc45)nc(N4CCOCC4)c3s2)CC1 [pictilisib]
How it was run: as §1

[11] = compound: CS(=O)(=O)c1ccc(-c2cnc(N)c(C(=O)Nc3ccccc3)n2)cc1
How it was run: as §1

[12] = compound: C[C@@H](Oc1cc(-c2cnn(C3CCNCC3)c2)cnc1N)c1c(Cl)ccc(F)c1Cl [crizotinib]
How it was run: as §1

[13] = compound: C[C@@H]1COCCN1C2=NC(=NC(=C2)C3(CC3)S(=O)(=O)C)C4=C5C=CNC5=CC=C4
How it was run: as §1

[14] = compound: C[C@H](C1=CC=C(C=C1)C(=O)NC2=C3C=CNC3=NC=C2)N
How it was run: as §1

[15] = compound: C[C@H](Nc1ncnc2nc[nH]c12)c1cc2cccc(Cl)c2c(=O)n1-c1ccccc1 [duvelisib]
How it was run: as §1

[16] = compound: Cc1cc(Nc2cc(CN3CCOCC3)c3nc(C)c(Cc4ccc(Cl)cc4F)n3n2)n[nH]1 [gandotinib]
How it was run: as §1

[17] = compound: Cc1cc(Nc2cc(N3CCN(C)CC3)nc(Sc3ccc(NC(=O)C4CC4)cc3)n2)n[nH]1 [tozasertib]
How it was run: as §1

[18] = compound: Cc1cc(SCc2sc(-c3ccc(C(F)(F)F)cc3)nc2C)ccc1OCC(=O)O
How it was run: as §1

[19] = compound: Cc1ccc(-n2nc(C(C)(C)C)cc2NC(=O)Nc2ccc(OCCN3CCOCC3)c3ccccc23)cc1 [doramapimod]
How it was run: as §1

[20] = compound: Cc1ccc(C(=O)N(CCCN)[C@@H](c2nc3cc(Cl)ccc3c(=O)n2Cc2ccccc2)C(C)C)cc1 [ispinesib]
How it was run: as §1

Measured: log2 fold change

FAF2 (UniProt Q96CS3)
Chain of UniProt Q96CS3 (Q96CS3 whole entry, looked up): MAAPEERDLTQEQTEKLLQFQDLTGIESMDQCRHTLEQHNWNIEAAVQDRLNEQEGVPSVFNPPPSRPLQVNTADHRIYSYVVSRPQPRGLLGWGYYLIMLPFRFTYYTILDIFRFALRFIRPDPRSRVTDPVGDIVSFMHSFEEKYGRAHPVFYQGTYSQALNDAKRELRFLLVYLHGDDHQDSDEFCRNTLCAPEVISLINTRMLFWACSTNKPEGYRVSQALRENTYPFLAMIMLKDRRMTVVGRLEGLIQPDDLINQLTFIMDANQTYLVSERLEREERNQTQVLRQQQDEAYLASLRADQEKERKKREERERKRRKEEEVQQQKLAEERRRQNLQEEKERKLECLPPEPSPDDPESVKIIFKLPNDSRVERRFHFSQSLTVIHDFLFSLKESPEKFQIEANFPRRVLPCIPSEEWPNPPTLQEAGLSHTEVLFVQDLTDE
inactive: [1] -0.019 | [2] -0.022 | [3] 0.035 | [4] 0.007 | [5] 0.004 | [6] -0.011 | [7] 0.056 | [8] 0.009 | [9] 0.029 | [10] 0.017 | [11] 0.049 | [12] -0.056 | [13] 0.042 | [14] 0.049 | [15] 0.031 | [16] 0.022 | [17] 0.016 | [18] 0.059 | [19] 0.023 | [20] -0.011

EIF4G1 isoform 8 (UniProt Q04637)
Chain of UniProt Q04637 (Q04637 whole entry, looked up): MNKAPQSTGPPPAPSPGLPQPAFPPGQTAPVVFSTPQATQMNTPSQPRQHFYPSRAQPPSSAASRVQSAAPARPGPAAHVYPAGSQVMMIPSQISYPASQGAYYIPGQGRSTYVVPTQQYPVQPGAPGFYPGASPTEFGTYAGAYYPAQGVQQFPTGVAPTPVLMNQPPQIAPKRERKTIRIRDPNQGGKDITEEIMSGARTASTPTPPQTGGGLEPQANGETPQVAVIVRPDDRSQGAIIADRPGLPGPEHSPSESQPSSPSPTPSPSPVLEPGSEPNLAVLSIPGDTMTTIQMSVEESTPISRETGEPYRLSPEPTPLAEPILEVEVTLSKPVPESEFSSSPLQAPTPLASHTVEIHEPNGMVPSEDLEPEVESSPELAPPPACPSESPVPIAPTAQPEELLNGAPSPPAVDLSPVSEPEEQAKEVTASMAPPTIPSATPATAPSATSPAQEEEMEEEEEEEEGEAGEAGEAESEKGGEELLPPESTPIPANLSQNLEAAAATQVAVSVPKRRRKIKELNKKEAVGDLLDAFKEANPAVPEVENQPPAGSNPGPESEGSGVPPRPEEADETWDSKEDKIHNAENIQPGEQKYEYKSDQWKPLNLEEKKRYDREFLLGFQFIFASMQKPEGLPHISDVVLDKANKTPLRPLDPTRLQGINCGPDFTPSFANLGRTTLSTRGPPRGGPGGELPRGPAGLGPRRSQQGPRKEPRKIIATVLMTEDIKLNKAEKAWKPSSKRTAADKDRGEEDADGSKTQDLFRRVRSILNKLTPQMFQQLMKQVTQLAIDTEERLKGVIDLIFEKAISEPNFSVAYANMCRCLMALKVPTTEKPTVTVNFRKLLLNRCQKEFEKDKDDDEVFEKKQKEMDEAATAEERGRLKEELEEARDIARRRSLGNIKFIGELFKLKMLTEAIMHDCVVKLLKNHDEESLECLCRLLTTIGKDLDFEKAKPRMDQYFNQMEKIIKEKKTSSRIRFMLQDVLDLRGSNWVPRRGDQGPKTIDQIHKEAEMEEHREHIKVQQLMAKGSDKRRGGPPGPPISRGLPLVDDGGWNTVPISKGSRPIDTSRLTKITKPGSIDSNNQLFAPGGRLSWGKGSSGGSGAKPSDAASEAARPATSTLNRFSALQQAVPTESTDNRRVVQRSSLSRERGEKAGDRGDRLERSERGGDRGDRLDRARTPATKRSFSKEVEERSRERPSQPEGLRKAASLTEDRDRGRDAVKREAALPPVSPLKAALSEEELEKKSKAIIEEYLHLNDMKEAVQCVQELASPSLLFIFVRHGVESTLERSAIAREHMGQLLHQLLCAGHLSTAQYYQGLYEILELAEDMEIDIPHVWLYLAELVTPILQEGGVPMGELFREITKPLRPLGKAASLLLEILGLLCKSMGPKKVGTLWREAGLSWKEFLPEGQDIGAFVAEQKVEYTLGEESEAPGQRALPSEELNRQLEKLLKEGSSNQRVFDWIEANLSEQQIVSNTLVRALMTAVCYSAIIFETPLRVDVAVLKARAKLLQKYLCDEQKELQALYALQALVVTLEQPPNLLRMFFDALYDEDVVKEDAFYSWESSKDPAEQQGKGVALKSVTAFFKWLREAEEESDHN
inactive: [1] 0.01 | [2] 0.067 | [3] -0.121 | [4] 0.09 | [5] -0.007 | [6] -0.003 | [7] -0.114 | [8] -0.369 | [9] -0.073 | [10] -0.27 | [11] -0.21 | [12] -0.314 | [13] -0.206 | [14] 0.109 | [15] -0.1 | [16] -0.032 | [17] 0.008 | [18] 0.149 | [19] 0.032 | [20] -0.324

CTSV (UniProt O60911)
Chain of UniProt O60911 (O60911 whole entry, looked up): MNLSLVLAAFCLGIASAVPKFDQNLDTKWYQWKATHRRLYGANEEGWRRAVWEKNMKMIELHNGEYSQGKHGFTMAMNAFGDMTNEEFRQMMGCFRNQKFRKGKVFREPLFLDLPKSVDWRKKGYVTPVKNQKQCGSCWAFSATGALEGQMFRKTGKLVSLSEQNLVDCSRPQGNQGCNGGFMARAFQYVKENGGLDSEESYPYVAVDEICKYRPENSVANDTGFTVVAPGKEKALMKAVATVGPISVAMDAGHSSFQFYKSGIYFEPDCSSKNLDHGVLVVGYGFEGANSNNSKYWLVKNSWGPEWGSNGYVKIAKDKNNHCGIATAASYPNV
inactive: [1] -0.006 | [2] -0.112 | [3] -0.011 | [4] -0.036 | [5] -0.042 | [6] -0.002 | [7] 0.056 | [8] 0.141 | [9] -0.064 | [10] 0.135 | [11] 0.073 | [13] 0.099 | [14] -0.01 | [15] -0.039 | [16] -0.334 | [17] -0.031 | [18] -0.04 | [19] -0.005
active: [12] -1.59 | [20] -0.453

DHX40 (UniProt Q8IX18)
Chain of UniProt Q8IX18 (Q8IX18 whole entry, looked up): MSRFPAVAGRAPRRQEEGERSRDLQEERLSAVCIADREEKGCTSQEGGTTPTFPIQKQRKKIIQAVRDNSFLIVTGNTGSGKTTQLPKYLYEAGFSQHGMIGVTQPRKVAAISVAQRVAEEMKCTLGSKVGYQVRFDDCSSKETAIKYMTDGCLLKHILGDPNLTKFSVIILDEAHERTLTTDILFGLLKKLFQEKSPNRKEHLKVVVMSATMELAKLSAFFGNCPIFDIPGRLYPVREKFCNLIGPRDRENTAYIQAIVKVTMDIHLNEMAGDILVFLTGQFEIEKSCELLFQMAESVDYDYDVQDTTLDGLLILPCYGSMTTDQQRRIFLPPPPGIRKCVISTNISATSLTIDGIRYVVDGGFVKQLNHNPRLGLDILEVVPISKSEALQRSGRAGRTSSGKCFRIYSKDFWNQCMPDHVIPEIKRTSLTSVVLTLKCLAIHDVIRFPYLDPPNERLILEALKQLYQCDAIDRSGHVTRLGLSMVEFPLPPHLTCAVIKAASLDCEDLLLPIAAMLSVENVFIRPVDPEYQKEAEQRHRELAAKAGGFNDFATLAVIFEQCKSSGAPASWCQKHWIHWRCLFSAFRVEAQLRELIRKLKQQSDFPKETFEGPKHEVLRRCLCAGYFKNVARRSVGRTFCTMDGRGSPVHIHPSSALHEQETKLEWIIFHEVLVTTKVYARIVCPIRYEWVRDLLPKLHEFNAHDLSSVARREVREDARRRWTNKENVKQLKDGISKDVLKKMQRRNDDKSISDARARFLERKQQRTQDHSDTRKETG
inactive: [1] -0.025 | [2] 0.022 | [3] 0.008 | [4] 0.025 | [5] -0.146 | [6] -0.019 | [7] 0.31 | [8] -0.037 | [9] 0.039 | [10] -0.014 | [11] 0.018 | [12] -0.109 | [13] -0.003 | [14] 0.03 | [15] 0.005 | [16] -0.079 | [17] -0.089 | [18] 0.01 | [19] 0.065 | [20] -0.215

DNAAF2 (UniProt Q9NVR5)
Chain of UniProt Q9NVR5 (Q9NVR5 whole entry, looked up): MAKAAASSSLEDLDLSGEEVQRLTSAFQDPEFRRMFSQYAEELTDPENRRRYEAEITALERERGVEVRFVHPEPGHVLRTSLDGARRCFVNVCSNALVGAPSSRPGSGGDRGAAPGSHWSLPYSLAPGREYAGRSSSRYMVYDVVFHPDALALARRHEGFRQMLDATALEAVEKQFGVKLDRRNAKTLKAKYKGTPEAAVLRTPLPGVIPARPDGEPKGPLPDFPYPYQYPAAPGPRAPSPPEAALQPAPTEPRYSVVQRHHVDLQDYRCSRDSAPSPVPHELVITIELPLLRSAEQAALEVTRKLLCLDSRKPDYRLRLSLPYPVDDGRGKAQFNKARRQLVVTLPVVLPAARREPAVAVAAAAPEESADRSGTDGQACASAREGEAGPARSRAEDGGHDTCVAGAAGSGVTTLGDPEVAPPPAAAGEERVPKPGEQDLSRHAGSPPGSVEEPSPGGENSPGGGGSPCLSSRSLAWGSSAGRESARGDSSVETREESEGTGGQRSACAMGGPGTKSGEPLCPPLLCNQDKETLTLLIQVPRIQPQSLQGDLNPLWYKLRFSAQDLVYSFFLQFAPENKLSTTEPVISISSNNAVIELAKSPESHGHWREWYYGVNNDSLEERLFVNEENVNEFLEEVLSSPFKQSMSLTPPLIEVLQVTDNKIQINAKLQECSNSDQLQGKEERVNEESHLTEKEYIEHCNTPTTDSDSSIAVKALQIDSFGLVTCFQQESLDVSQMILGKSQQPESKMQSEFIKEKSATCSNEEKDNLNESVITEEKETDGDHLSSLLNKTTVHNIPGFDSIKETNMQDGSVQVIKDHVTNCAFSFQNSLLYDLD
inactive: [1] 0.009 | [2] -0.012 | [3] 0.016 | [4] -0.033 | [5] 0.005 | [6] 0.015 | [7] 0.035 | [8] 0.062 | [9] -0.026 | [10] 0.232 | [11] 0.018 | [12] -0.015 | [13] -0.067 | [14] 0.003 | [15] 0.019 | [16] -0.182 | [17] 0.02 | [18] -0.034 | [19] 0.042 | [20] 0.032

DCTN1 isoform 4 (UniProt Q14203)
inactive: [1] -0.007 | [2] 0.047 | [3] 0.095 | [4] 0.012 | [5] -0.045 | [6] 0.007 | [7] 0.042 | [8] -0.083 | [9] -0.007 | [10] -0.135 | [11] -0.013 | [12] -0.112 | [13] 0.015 | [14] 0.131 | [15] -0.045 | [16] 0.016 | [17] 0.037 | [18] 0.111 | [19] 0.088 | [20] -0.141

EBNA1BP2 (UniProt Q99848)
Chain of UniProt Q99848 (Q99848 whole entry, looked up): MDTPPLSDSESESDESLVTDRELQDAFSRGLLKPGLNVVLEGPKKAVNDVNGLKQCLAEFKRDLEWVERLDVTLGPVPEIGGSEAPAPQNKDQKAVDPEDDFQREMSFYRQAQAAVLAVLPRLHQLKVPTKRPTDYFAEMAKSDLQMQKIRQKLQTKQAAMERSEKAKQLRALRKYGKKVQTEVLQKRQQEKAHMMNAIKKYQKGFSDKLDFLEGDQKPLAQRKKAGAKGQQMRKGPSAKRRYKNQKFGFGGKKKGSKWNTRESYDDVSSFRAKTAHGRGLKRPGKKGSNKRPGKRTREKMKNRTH
inactive: [1] -0.054 | [2] 0.686 | [3] 0.069 | [4] 0.283 | [5] -0.172 | [6] -0.095 | [7] -0.01 | [8] -0.216 | [9] 0.153 | [10] -0.069 | [11] -0.013 | [12] -0.025 | [13] -0.236 | [14] 0.394 | [15] -0.138 | [16] 0.104 | [17] 0.191 | [18] 0.025 | [19] 0.282 | [20] 0.21

ETNK1 (UniProt Q9HBU6)
Chain of UniProt Q9HBU6 (Q9HBU6 whole entry, looked up): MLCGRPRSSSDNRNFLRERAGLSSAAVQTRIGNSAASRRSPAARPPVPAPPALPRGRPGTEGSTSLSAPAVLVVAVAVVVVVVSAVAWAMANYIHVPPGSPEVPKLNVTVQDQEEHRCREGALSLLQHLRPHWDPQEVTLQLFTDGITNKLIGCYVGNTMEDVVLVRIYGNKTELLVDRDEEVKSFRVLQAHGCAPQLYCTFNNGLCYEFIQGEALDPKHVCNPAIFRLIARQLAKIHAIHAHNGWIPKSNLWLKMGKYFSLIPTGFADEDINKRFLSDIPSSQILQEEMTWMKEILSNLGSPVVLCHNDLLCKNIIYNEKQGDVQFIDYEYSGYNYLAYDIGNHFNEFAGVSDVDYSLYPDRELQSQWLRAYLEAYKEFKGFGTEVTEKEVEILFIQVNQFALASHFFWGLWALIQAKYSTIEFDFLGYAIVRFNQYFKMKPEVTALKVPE
inactive: [1] -0.083 | [2] -0.172 | [3] 0.016 | [4] -0.105 | [5] -0.045 | [6] 0.013 | [7] -0.02 | [8] 0.01 | [9] 0.078 | [10] -0.044 | [11] -0.006 | [12] -0.022 | [13] 0.088 | [14] -0.032 | [15] 0.075 | [16] -0.057 | [17] 0.021 | [18] 0.118 | [19] 0.001 | [20] 0.059

— the supplement of paper PMC10849652
